# Experimental data: PubChem BioAssay (Tox21)
# Records with an inconclusive call do not appear. Entries that show only a call come without a potency. Activity calls are given as the source filed them. Calls come from the whole dose curve; as a rule, active = well fitted cell-killing curve with a large enough effect in the repeat runs; inconclusive = weak or mixed curves; inactive = no such curve, though single readings can be large or run the other way.
# Assay: qHTS assay to identify small molecule agonists of the peroxisome proliferator-activated receptor delta (PPARd) signaling pathway - cell viability counter screen (AID 743211); note: nearly all actives have a fitted effect of over 55% in size
# Conditions: PPARd-bla HEK293H viability, CellTiter-Glo luminescence, 17 h; series mostly up to 62.6 µM
# Excerpt: U.S. Tox21 Program National Center for Advancing Translational Sciences [NCATS] NIH Chemical Genomics Center [NCGC] U.S. Environmental Protection Agency [EPA] National Institutes of Environmental Health Sciences [NIEHS] National Toxicology Program [NTP] U.S. Food and Drug Administration [FDA] Tox21 Assay Overview: The peroxisome proliferator-activated receptors (PPARs) are lipid-activated transcription factors of the nuclear receptor superfamily with three distinct subtypes namely PPAR alpha, PPAR delta (PPARd) and PPAR gamma. All these subtypes heterodimerizes with Retinoid X receptor (RXR) and have different physiological functions. […] To identify the compounds that activate PPAR-delta signaling, GeneBLAzer PPAR delta UAS-bla HEK293H cell line (Invitrogen, Carlsbad, CA, USA) containing a beta-lactamase reporter gene under the control of an Upstream Activator Sequence (UAS) was used to screen the Tox21 compound library. The cytotoxicity of the Tox21 compound library against the PPARd-bla cell line was tested in parallel by measuring the cell viability using CellTiter-Glo assay (Promega, Madison, WI) in the same wells.
# Tox21 Assay Protocol Summary: PPARd-bla cells were dispensed at 3000 cells/6uL/well in 1536-well black wall/clear bottom plates using a Multidrop Combi (Thermo Fisher Scientific, Waltham, MA) dispenser. After the assay plates were incubated at 37 C and 5% CO2 for 5 h, 23 nL of compounds dissolved in DMSO, positive controls or DMSO only was transferred to the assay plate by a Pintool station (Kalypsys, San Diego, CA). The assay plates were incubated at 37C for 17 h. After 1 uL of LiveBLAzerTM B/G FRET substrate was added using a Bioraptr Flying Reagent Dispenser (FRD) workstation (Beckman Coulter, Indianapolis, IN, USA), the plates were incubated at room temperature for 2 h, and fluorescence intensity was measured by an Envision plate reader (PerkinElmer, Shelton, CT). For cell viability readout that measures cytotoxicity, 3 ul/well of CellTiter-Glo reagent was added into the assay plates using a Bioraptr FRD. After 30 min incubation at room temperature, the luminescence intensity in the plates was measured using a ViewLux plate reader (PerkinElmer).
# Potency is the fitted concentration of half-maximal effect.
Structure (SMILES),Potency,"activity change, negative = cytotoxicity"
COCCCN1CCC(NC(=O)c2cc(Cl)c(N)c3c2OCC3)CC1,inactive,–
O=C(O)c1ccccc1Cl,inactive,–
CC(COCCO)OCCO (stereo not given),inactive,–
O=C1c2ccccc2S(=O)(=O)N1CCCCN1CCN(c2ncccn2)CC1,inactive,–
CC/C=C\CCOC(=O)CC,inactive,–
O=C(O)CNCC(=O)O,–,-8.65% [at 5.95 µM] (inactive)
CCCn1cnc2c1c(=O)n(CCCCC(C)=O)c(=O)n2C,inactive,–
C[C@@H]1C[C@H]2[C@@H]3CCC4=CC(=O)C=C[C@]4(C)[C@@]3(F)[C@@H](O)C[C@]2(C)[C@@]1(O)C(=O)COC(=O)c1ccncc1,inactive,–
O=C1OC(=O)C2C3C=CC(C3)C12 (stereo not given),inactive,–
COc1ccc(C(=O)Nc2nc3ccccc3c(NCc3ccccc3)c2C#N)cc1,inactive,–
C[C@@H](c1ncncc1F)C(O)(Cn1cncn1)c1ccc(F)cc1F (stereo not given in full),inactive,–
CC(=O)OC[C@H]1O[C@@H](n2ncc(=O)[nH]c2=O)[C@H](OC(C)=O)[C@@H]1OC(C)=O,inactive,–
CCCOC(C(=O)OC1CCN(C)CC1)(c1ccccc1)c1ccccc1,inactive,–
CC(=O)[O][Al],inactive,–
CC(CSC(=O)c1ccccc1)C(=O)N1C[C@@H](Sc2ccccc2)C[C@H]1C(=O)O (stereo not given in full),inactive,–
CCCCCCCCCCO[C@@H]1O[C@H](CO)[C@@H](O)[C@H](O)[C@H]1O,inactive,–
CC1=CCCC(C)(C)C12CCC(C)O2 (stereo not given),inactive,–
Brc1c2ccccc2cc2ccccc12,inactive,–
CCCCCC[C@@H](O)C/C=C\CCCCCCCC(=O)OC,inactive,–
O=[N+]([O-])c1cccc(S(=O)(=O)O)c1,inactive,–

Structure (SMILES),Potency,"activity change, negative = cytotoxicity"
CCCCCCCCCCCCN1CCCCCC1=O,inactive,–
CCCCCCCCO[C@@H]1O[C@H](CO)[C@@H](O)[C@H](O)[C@H]1O,inactive,–
NC(=O)C(c1ccccc1)(c1ccccc1)[C@@H]1CCN(CCc2ccc3c(c2)CCO3)C1,inactive,–
C/C(=C(\CCOP(=O)(O)O)SC(=O)c1ccccc1)N(C=O)Cc1cnc(C)nc1N,–,2.72% [at 5.95 µM] (inactive)
CN(C)c1ccc(/C=C/c2ccc([N+](=O)[O-])cc2)cc1,–,-8.61% [at 5.95 µM] (inactive)
C[C@@H]1C[C@H]2O[C@@]3(O[C@@H]2C(C)(C)O)[C@H](O)[C@@]2(C)[C@@H]4CC[C@H]5C(C)(C)[C@@H](O[C@@H]6OC[C@@H](O)[C@H](O)[C@H]6O)CC[C@@]56C[C@@]46CC[C@]2(C)[C@@H]13,inactive,–
O=P(O)(OCc1ccccc1)OCc1ccccc1,inactive,–
Cc1[nH]c(C)c(Cl)c(=O)c1Cl,inactive,–
CCC(=O)O[C@]1(C(=O)CCl)[C@@H](C)C[C@H]2[C@@H]3CCC4=CC(=O)C=C[C@]4(C)[C@@]3(F)[C@@H](O)C[C@@]21C,inactive,–
CCCCC(CC)COC(=O)COc1ccc(Cl)cc1Cl (stereo not given),inactive,–
C=CCOC(=O)CCC1CCCCC1,inactive,–
O=C1OC(CN2CCOCC2)CN1/N=C/c1ccc([N+](=O)[O-])o1 (stereo not given),inactive,–
C=CC(=O)OCCOCCOC(=O)C=C,49.2 µM (active),–
CN(C)c1ccc(C(c2ccccc2)c2ccc(N(C)C)cc2)cc1,inactive,–
CCCCCCCC/C=C\CCCCCCCC(=O)OCC,inactive,–
O=C(O)c1ccc(-n2nc(-c3ccccc3O)nc2-c2ccccc2O)cc1,inactive,–
OCCN1CCN(CCCN2c3ccccc3C=Cc3ccccc32)CC1,inactive,–
CC(C)Cc1ccc(C(C)C(=O)OCc2ccccn2)cc1 (stereo not given),inactive,–
CCOc1ccc(N)c([N+](=O)[O-])c1,inactive,–
Nc1ncn([C@H]2C[C@H](O)[C@@H](CO)O2)c(=O)n1,inactive,–
